HCV inh = qHTS Assay for Inhibitors of Hepatitis C Virus (HCV); Huh7.5.1 HCVcc-Cre infection, luciferase reporter, 44 h; Potency, µM (doses to about 41.8 µM), without a hit: at the top dose activity change, negative = inhibition, actives largely listed as inhibitors; actives 3.4% (n = 340,000); AID 651820, 2012; active = well fitted inhibition curve with a large enough effect; inconclusive = small, poorly fitted or top-dose-only effect, or another doubt; inactive = no such curve, though single readings can be large or run the other way; also: potency is read from the fitted curve at half-maximal effect
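Infectious HCV cell culture screen: compound-treated cells (1,000/well, pre-plated 4 h) are infected with HCVcc-Cre at roughly 0.5 moi and grown 44 h. Infection is quantified by luciferase signal after 15 min substrate incubation at room temperature.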
Vaccinia mCherry = qHTS for Stage-Specific Inhibitors of Vaccinia Orthopoxvirus: mCherry Reporter Primary qHTS; Vaccinia virus mCherry reporter infection, fluorescence; Potency, µM (top dose mostly 36.5 µM), for the others: top-dose activity change, negative = inhibition, hits mostly inhibitors; actives 0.63% (n = 310,000); calls by dose curve; tested in A549 cells; also: potency is read from the fitted curve at half-maximal effect; nearly all actives have a fitted effect of over 35% in size
HCMV inh = qHTS Assay for inhibitors of the human cytomegalovirus (HCMV); actives 4.5% (n = 410,000); HFF cells, HCMV-luciferase reporter, 72 h; stronger effect = lower value; AID 1259415, 2018; activity change, negative = inhibition, % at 57.5 µM; in the data active = activity change below about -60%; inconclusive = no clear call, values can overlap the other calls; inactive = above about -39%
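HFF cells seeded 16 h at 37C, treated with compounds, infected with luciferase-reporter HCMV at MOI 1 PFU/cell; luciferase read at 72 h post infection, normalized to buffer-only and Salinomycin controls.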
VACV Venus inh = qHTS for Stage-Specific Inhibitors of Vaccinia Orthopoxvirus: Venus Reporter Primary qHTS; Vaccinia virus Venus reporter expression, fluorescence; Potency, µM (series often up to 36.5 µM), for inactives: top-dose activity change, negative = inhibition, hits mostly inhibitors; actives 0.46% (n = 330,000); calls by dose curve; tested in A549 cells; also: potency is read from the fitted curve at half-maximal effect; nearly all actives have a fitted effect of over 30% in size
Marburg entry inh = qHTS for inhibitors of binding or entry into cells for Marburg Virus; Marburg virus pseudotyped entry inhibition, cell reporter; Potency, µM (doses to about 37.8 µM), for the others: at the top dose activity change, negative = inhibition, most hits filed as inhibitors; actives 1.8% (n = 300,000); calls by dose curve; tested in HEK293 cells; also: potency is read from the fitted curve at half-maximal effect
Lassa entry inh = qHTS for Inhibitors of binding or entry into cells for Lassa Virus. Lassa virus pseudotype entry inhibition, cell reporter. actives 1.2% (n = 300,000). Potency, µM (doses to about 37.9 µM), for inactives: top-dose activity change, negative = inhibition, actives largely listed as inhibitors; calls by dose curve; tested in HEK293 cells; also: potency is read from the fitted curve at half-maximal effect; nearly all actives have a fitted effect of over 50% in size
* = called active by the depositor; i = inactive; ? = inconclusive; · = no result given; ! = not active in a repeat; [ ] = another dose, or the depositor's remark. Compounds with a hit are over-represented: about 7.8% of the library has one in this group of screens. % is scaled to controls: 0 for no effect and ±100 for the full control effect.

SMILES	HCV inh	Vaccinia mCherry	HCMV inh	VACV Venus inh	Marburg entry inh	Lassa entry inh
N#Cc1ccccc1NC(=O)CSc1nnc(N)s1	·	0%	66	-4%	·	-4%[46.1 µM]
CCOC(=O)N1CCN(C(=O)COc2cccc3c2CCN(Cc2ccc(F)cc2)C3=O)CC1	?	?	-67*	-24%	?	-12%
Nc1nc(-c2ccc(Br)cc2)cs1	-26%	-26%	4	-19%	7%	?
Cc1cccc(Oc2nc(-c3ccccc3)cc(C)c2S(C)(=O)=O)c1C	10µM*	·	0	?	?	?
COc1cc2c(-c3ccc4cc[nH]c4c3)c(-c3ccc(C#N)cc3)oc(=O)c2cc1OC	11µM*	?	-30	?	·	·
Fc1ccc(CN2CCN(c3ncccn3)CC2)cc1	24%	-13%	-34	-16%	-16%	9%
CCN(CC)CCCNC(=O)c1ccc(N2CCCCC2)c(NS(=O)(=O)c2ccc(C)cc2)c1	-11%	·	-34	·	15µM*	11%
COc1cc(NC(=O)C2CC(c3c(F)cccc3Cl)=NO2)cc(OC)c1OC (stereo not given)	25µM*	-12%	-27	-18%	?	-14%[46.1 µM]
COc1ccc(C(=O)C/C(=C\C(=O)c2ccc(C)cc2)c2ccccc2)cc1	11µM*	·	-98*	·	?	?
CCc1sc(C(=O)Nc2ccccc2N2CCOCC2)cc1C	?	i	-75*	-13%	-26%[46.1 µM]	-14%[46.1 µM]
CCCc1nn2c(C)c(-c3ccccc3)nc2s1	·	i	74	-5%	-24%[46.1 µM]	?
COc1cc2nc(Cl)nc(NC3CCN(C)CC3)c2cc1OC	·	-25%	·	-19%	·	·
NC(=O)c1cccc2cc3ccccc3cc12	11µM*	1%	?	-4%	-13%[46.1 µM]	?
Cc1cc(C)nc(-n2nc(C)c3c2N(Cc2ccccc2)C(=O)CC3c2ccc(Cl)cc2)n1 (stereo not given)	·	-10%	-17	-20%	-1%[46.1 µM]	-24%[46.1 µM]
O=C(Nc1ccccc1N1CCN(C(=O)c2ccc(Cl)cc2)CC1)c1cccc([N+](=O)[O-])c1	?	-21%	-88*	-2%	?	2%[46.1 µM]
CC(=O)c1cccc(NS(=O)(=O)c2ccc(N/C=C/C(=O)c3ccc(F)cc3)cc2)c1	11µM*	?	?	-27%	-61%	?
NC(=O)c1ccccc1N/C=C/C(=O)c1ccc(F)cc1	-20%	?	43	-23%	5%	·
CC1(C)CC(CCC(=O)Nc2ccc(S(N)(=O)=O)cc2)C(=O)O1 (stereo not given)	15%	·	29	·	10%	2%
O=C1CC(N2CCN(c3nc4ccccc4s3)CC2)C(=O)N1Cc1cccs1 (stereo not given)	14µM*	·	-3	?	?	?
CC(=O)O[C@]1(C(C)=O)CC[C@H]2[C@@H]3C=C(Cl)C4=CC(=O)[C@@H]5C[C@@H]5[C@]4(C)[C@H]3CC[C@@]21C	7%	?	-90*!	?	?	16µM*
Cc1ccc(N2CCN(c3nc4c(S(=O)(=O)c5ccc(C)c(C)c5)nnn4c4ccccc34)CC2)c(C)c1	·	-18%	0	-6%	·	8%[46.1 µM]
O=C(Nc1ccc(CN2CCCCC2)cc1)c1sc2ccccc2c1Cl	11µM*	i	19	-10%	?	-13%
COc1cc(C(=O)O/N=C(\N)Cc2ccc([N+](=O)[O-])cc2)cc(OC)c1OC	?	?	?	?	2.5µM*	3.2µM*
CCOc1cc(/C=N/N=C(N)N)ccc1OCc1ccc(Cl)cc1	?	-1%	-24	-21%	?	?
Cc1ccc(C#N)c(SCc2nnc(-c3ccc(Cl)cc3)o2)n1	1%	-12%	-91*	-11%	2.1µM*	?
SMILES	HCV inh	Vaccinia mCherry	HCMV inh	VACV Venus inh	Marburg entry inh	Lassa entry inh
NC(N)=N/N=C/c1ccc(Cl)cc1Cl	?	?	-3	?	3.2µM*	?
CC(C)NC(=O)c1ccccc1NC(=O)/C=C/c1ccc([N+](=O)[O-])cc1	11µM*	·	9	·	-8%	24%
Cc1ccc(Sc2ccc(N3CCCC(C(=O)Nc4ccc(F)c(Cl)c4)C3)nn2)cc1 (stereo not given)	·	-19%	-9	-19%	-4%[46.1 µM]	?
CC(=O)c1cccc(OCC(O)CNCCc2ccc(Cl)cc2)c1 (stereo not given)	-16%	-2%	46	-10%	0%[46.1 µM]	11%[46.1 µM]
CNC(=S)Nc1ccc(C23CC4CC(CC(C4)C2)C3)cc1	?	-14%	-98*	-21%	?	?
COC(=O)c1cc(C(=O)N2CCN(c3ccccc3OC)CC2)cc([N+](=O)[O-])c1	-26%	2.8µM*	?	-16%	?	-28%
Cc1c(N=Nc2c(-c3ccc([N+](=O)[O-])cc3)[nH]n(C(N)=S)c2=O)cccc1[N+](=O)[O-]	8.9µM*	?	-96*	-14%	2.8µM*	?
Cc1cccc(NC(=O)CSc2cn(CC(=O)N3CCCCCC3)c3ccccc23)c1	·	-6%	24	-6%	·	26%[46.1 µM]
O=C(O)c1c(-c2ccccc2)cnc2ccccc12	·	-18%	-34	-13%	·	·
CCN(Cc1cccc(S(=O)(=O)O)c1)c1ccc(C(=C2C=CC(=[N+](CC)Cc3cccc(S(=O)(=O)O)c3)C=C2)c2ccccc2S(=O)(=O)[O-])cc1	·	?	·	-11%	·	·
CCN(CC)c1ccc(CNc2nc3ccccc3n2CCN2CCCCC2)cc1	11µM*	?	-99*	?	?	?
COc1cccc(-n2c(-c3ccco3)nc3c(cnn3-c3ccc(Cl)cc3)c2=O)c1	·	-24%	-67*	-16%	-28%[46.1 µM]	?
Cc1cc(C)c(C#N)c(SCc2cn3c(C)cccc3n2)n1	?	-18%	-63*	-20%	7%	0%
Cc1cc(C)cc(NC(=O)Cn2cc(C(=O)C3CCCCC3)c3ccccc32)c1	·	?	-28	?	0%[46.1 µM]	9%[46.1 µM]
CCOCc1c(C(=O)NC2=Nc3ccccc3NC(CC)=C2C(=O)OCC)oc2ccccc12	?	i	?	-13%	?	?
CCOC(=O)C(C)On1c(-c2ccccc2)nc2ccc([N+](=O)[O-])cc21 (stereo not given)	?	·	-18	-12%	-3%	2%
COc1ccc2sc(-c3ccc(SC)cc3)c(C#CCO)c2c1	2.8µM*	?	3	?	·	·
O=C(COc1c(F)c(F)c(C(F)(F)F)c(F)c1F)Nc1ccc(N2CCOCC2)c(Cl)c1	0%	i	9	-18%	-3%	-21%
O=[N+]([O-])c1ccc(Nc2nc(NCCN3CCOCC3)nc(Nc3ccc(Cl)cc3)n2)cc1	·	-25%	·	-29%	·	·
C#CCCCON=C1C[C@@H](O)[C@@H](O)[C@@H]2[C@H]3C(=O)N(C(C)(C)C)C(=O)[C@@H]3CC[C@H]12	·	·	·	·	12%[14.2 µM]	·
